Data from PubChem BioAssay (EPA / NIEHS).
Results filed as inconclusive are left out. Calls of active or inactive are those of the source. Rule for the calls, unless noted: active = hit-call score of the fitted dose curve at least 0.9, where 1 is the maximum; inactive = score below 0.9.

What was measured:
[1] = ACEA_ER_80hr: ACEA Biosciences xCELLigence Real-Time Cell Analysis on Estrogen Receptor Agonism for Proliferation (AID 2282667; active = hit-call score of the fitted dose curve at least 0.9, where 1 is the maximum); conditions: T47D proliferation, impedance (xCELLigence), 80 h
Procedure, shortened: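 Impedance readout (RT-CES) of T47D proliferation at 80 h post-dose; gain of signal vs DMSO baseline. Compounds: 8 conc, 1:4 serial, top 100 uM final, ≤0.5% DMSO; biological duplicate.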

[2] = ATG_CRE_CIS: Attagene CIS-FACTORIAL HepG2 Assay for human cAMP Responsive Element (CRE) binding protein 3 (AID 2282926); conditions: HepG2 CRE cis-reporter, Attagene multiplexed mRNA; actives raise or lower the signal
Procedure, shortened: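 Readout: fluorescently labelled reporter transcripts resolved by capillary electrophoresis after RT-PCR, taken 24 h post-dosing in transfected HepG2. Endogenous transcription factor activity drives each cis-element reporter; gain or loss of signal fitted relative to DMSO control.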

[3] = biological target: CCAAT/enhancer-binding protein beta (Homo sapiens) (UniProt P17676); test: ATG_C_EBP_CIS: Attagene CIS-FACTORIAL HepG2 Assay for human CCAAT/Enhancer Binding Protein (C/EBP) beta (AID 2282927); conditions: HepG2 Attagene cis-factorial transcription factor reporter; actives raise or lower the signal
CCAAT/enhancer-binding protein beta (Homo sapiens), sequence (P17676 whole entry, looked up): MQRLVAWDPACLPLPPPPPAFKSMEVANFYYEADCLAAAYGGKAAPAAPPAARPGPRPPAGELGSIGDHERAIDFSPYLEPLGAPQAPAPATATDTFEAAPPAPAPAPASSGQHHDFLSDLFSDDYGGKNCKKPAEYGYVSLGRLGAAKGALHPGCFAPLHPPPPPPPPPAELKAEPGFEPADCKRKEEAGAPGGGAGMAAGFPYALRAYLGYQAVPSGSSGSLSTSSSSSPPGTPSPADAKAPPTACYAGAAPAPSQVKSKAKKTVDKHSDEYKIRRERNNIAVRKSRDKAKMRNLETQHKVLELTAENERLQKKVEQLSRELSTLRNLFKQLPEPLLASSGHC
Procedure, shortened: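 Endogenous transcription factor activity in human liver HepG2 cells is inferred from induction of a CEBPB-linked reporter mRNA. Exposure lasts 24 h; activity is fitted in both directions relative to DMSO.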

[4] = ATG_CMV_CIS: Attagene CIS-FACTORIAL HepG2 Assay for human CMV (Internal Marker) (AID 2282928); conditions: HepG2 CMV promoter reporter, transcription factor profiling; actives raise or lower the signal;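 note: endpoint acts as a background internal control marker rather than a target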
Procedure, shortened: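 Fluorescence intensity of RT-PCR-derived reporter fragments, resolved by capillary electrophoresis, gives the signal. HepG2 liver cells bearing transfected cis-element reporters were treated 24 h; activity in either direction was fit relative to DMSO-treated controls.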

[5] = ATG_DR4_LXR_CIS: Attagene CIS-FACTORIAL HepG2 Assay for human Liver X Receptor (LXR), DR4 submotif (AID 2282929); conditions: HepG2 Attagene DR4 cis-reporter, mRNA transcription; actives raise or lower the signal
Procedure, shortened: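 Measures endogenous transcription factor activity via a DR4-driven reporter transcript in human HepG2 cells. Compounds incubated 24 h; mRNA quantified by RT-PCR and capillary electrophoresis, analysed as gain or loss of signal versus DMSO.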

[6] = ATG_AP_1_CIS: Attagene CIS-FACTORIAL HepG2 Assay for human Activator Protein 1 (AP-1) (AID 2282931); conditions: HepG2 Attagene cis-factorial AP-1 reporter mRNA; actives raise or lower the signal
Procedure, shortened: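 Bidirectional concentration-response fitting against DMSO controls. Underlying signal: reporter mRNA from cis-promoter constructs in transiently transfected HepG2, measured after 24 h by RT-PCR and capillary electrophoresis.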

[7] = ATG_AP_2_CIS: Attagene CIS-FACTORIAL HepG2 Assay for human Activator Protein 2 (AP-2) (AID 2282932); conditions: HepG2 AP-2 cis-reporter, Attagene transcription factor profiling; actives raise or lower the signal
Procedure, shortened: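 Transiently transfected HepG2 cells are exposed to chemical for 24 h. Reporter transcripts are then measured as fluorescence following RT-PCR and capillary separation, and gain- or loss-of-signal is fitted relative to DMSO.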

[8] = ATG_BRE_CIS: Attagene CIS-FACTORIAL HepG2 Assay for human Bone Morphogenetic Protein (BMP) Response Element (BRE) (AID 2282933); conditions: HepG2 BMP response element reporter, Attagene transcription factor profiling; actives raise or lower the signal
Procedure, shortened: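 Endogenous transcription factor activity at a BMP response element was monitored in transfected HepG2 cells 24 h after dosing. Fluorescent RT-PCR products were resolved by capillary electrophoresis, and activity was fitted in both directions versus DMSO.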

[9] = biological target: Retinoic acid receptor alpha (Homo sapiens) (UniProt P10276); test: ATG_DR5_RAR_CIS: Attagene CIS-FACTORIAL HepG2 Assay for human Retinoic Acid Receptor Alpha (RARE), DR5 submotif (AID 2282934); conditions: HepG2 Attagene cis-factorial RARE DR5 reporter, mRNA; actives raise or lower the signal;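 for AC50: reporter responds to endogenous RAR alpha beta and gamma in HepG2 not RARA alone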
Retinoic acid receptor alpha (Homo sapiens), sequence (P10276 whole entry, looked up): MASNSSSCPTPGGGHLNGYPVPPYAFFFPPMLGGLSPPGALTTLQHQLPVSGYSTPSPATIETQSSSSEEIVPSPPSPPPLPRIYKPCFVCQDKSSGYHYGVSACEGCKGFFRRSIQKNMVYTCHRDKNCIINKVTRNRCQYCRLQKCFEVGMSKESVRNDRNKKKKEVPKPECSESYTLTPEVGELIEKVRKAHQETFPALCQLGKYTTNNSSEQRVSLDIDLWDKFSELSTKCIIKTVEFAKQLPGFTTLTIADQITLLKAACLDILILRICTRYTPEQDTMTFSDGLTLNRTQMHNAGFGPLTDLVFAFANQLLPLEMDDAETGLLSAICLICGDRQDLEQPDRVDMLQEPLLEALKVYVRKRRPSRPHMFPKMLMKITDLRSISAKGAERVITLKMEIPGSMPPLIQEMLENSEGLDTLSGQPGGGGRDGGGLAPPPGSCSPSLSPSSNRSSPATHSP
Procedure, shortened: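 Transient MRTU transfection of HepG2; 24 h compound treatment; TriZol RNA, oligo(dT) RT, PCR, FAM labelling, capillary electrophoresis. Bidirectional fit vs DMSO. Endogenous TF activity at DR5 RARE.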

[10] = biological target: Transcription factor E2F1 (Homo sapiens) (UniProt Q01094); test: ATG_E2F_CIS: Attagene CIS-FACTORIAL HepG2 Assay for human E2F Transcription Factor 1 (AID 2282935); conditions: HepG2 Attagene cis-reporter, E2F reporter RNA transcripts; actives raise or lower the signal
Transcription factor E2F1 (Homo sapiens), sequence (Q01094 whole entry, looked up): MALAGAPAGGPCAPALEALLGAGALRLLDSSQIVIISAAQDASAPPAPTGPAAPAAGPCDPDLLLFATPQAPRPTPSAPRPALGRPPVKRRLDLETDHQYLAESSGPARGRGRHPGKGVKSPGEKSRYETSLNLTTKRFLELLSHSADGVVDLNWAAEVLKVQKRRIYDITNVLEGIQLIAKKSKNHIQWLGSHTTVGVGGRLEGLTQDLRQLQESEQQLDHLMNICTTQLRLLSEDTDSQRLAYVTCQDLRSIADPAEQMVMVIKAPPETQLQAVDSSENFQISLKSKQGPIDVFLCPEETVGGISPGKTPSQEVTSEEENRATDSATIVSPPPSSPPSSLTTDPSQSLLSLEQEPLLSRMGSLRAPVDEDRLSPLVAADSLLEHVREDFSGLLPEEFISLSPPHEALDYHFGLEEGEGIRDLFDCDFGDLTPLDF
Procedure, shortened: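 Fluorescent RT-PCR products, digested with HpaI for 2 h at 37 C, are separated by capillary electrophoresis. Source RNA comes from transfected HepG2 cultures treated for 24 h.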

[11] = ATG_M_61_CIS: Attagene CIS-FACTORIAL HepG2 Assay for M61 Transcription Factor (Internal Marker) (AID 2282937); conditions: HepG2 Attagene CIS-FACTORIAL M61 internal marker reporter; actives raise or lower the signal
Procedure, shortened: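 Fluorescence from labelled cDNA fragments, separated by capillary electrophoresis, quantifies reporter induction. HepG2 cells bearing transiently transfected cis-promoter MRTUs were incubated with test chemical for 24 h; DMSO defined baseline for gain/loss fitting.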

[12] = ATG_EGR_CIS: Attagene CIS-FACTORIAL HepG2 Assay for human Early Growth Response 1 (EGR1) (AID 2282938); conditions: HepG2 Attagene CIS-FACTORIAL EGR reporter mRNA; actives raise or lower the signal
Procedure, shortened: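 Cell-based multiplex transcription assay: HepG2 carrying transfected cis-element reporter units, 24 h chemical treatment. Fluorescence from capillary electrophoresis of RT-PCR products gives mRNA levels; fitting is bidirectional relative to DMSO.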

[13] = ATG_M_19_CIS: Attagene CIS-FACTORIAL HepG2 Assay for M19 Transcription Factor (Internal Marker) (AID 2282939); conditions: HepG2 Attagene CIS-FACTORIAL M19 internal marker reporter; actives raise or lower the signal
Procedure, shortened: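 Background-control endpoint from a multiplexed HepG2 reporter panel. Cells carrying cis-regulated reporter constructs are treated 24 h, then reporter transcripts are amplified, fluorescently labelled and sized by capillary electrophoresis. DMSO defines baseline.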

[14] = ATG_ERE_CIS: Attagene CIS-FACTORIAL HepG2 Assay for Estrogen Response Element (ERE) (AID 2282940); conditions: HepG2 ERE cis-reporter, Attagene RNA transcript; actives raise or lower the signal
Procedure, shortened: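 Cells used were human hepatoma HepG2, transfected with multiple reporter transcription units under cis-regulatory promoters. Reporter mRNA, read 24 h post-dosing via fluorescent RT-PCR products on capillary electrophoresis, was fitted bidirectionally relative to DMSO.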

[15] = ATG_Ets_CIS: Attagene CIS-FACTORIAL HepG2 Assay for human Erythroblast Transformation Specific (ETS) (AID 2282941); conditions: HepG2 ETS cis-reporter transcription, actives raise or lower the signal
Procedure, shortened: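 Multiplexed reporter transcript profiling: HepG2, 24 h treatment, total RNA to cDNA, PCR, 6-FAM labelling, HpaI cut, capillary electrophoresis. Gain- or loss-of-signal fitted against DMSO.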

[16] = biological target: Hepatocyte nuclear factor 3-beta (Homo sapiens) (UniProt Q9Y261); test: ATG_FoxA2_CIS: Attagene CIS-FACTORIAL HepG2 Assay for human Forkhead box A2 (FOXA2) (AID 2282942); conditions: HepG2 cis-reporter transcription factor activity, 24 h; actives raise or lower the signal
Hepatocyte nuclear factor 3-beta (Homo sapiens), sequence (Q9Y261 whole entry, looked up): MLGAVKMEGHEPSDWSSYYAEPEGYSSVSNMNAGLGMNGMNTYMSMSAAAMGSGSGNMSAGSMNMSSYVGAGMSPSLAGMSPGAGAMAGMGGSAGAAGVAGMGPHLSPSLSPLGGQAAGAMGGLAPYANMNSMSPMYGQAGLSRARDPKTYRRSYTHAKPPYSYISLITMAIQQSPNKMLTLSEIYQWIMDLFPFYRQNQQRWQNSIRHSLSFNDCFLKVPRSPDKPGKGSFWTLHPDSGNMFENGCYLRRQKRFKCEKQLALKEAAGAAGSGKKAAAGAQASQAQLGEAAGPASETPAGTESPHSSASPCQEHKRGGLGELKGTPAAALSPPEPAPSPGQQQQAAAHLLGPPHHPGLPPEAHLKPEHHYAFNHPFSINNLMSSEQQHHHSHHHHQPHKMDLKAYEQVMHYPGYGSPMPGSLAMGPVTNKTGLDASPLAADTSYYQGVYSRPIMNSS
Procedure, shortened: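 In transiently transfected human HepG2 cells, promoter-driven reporter mRNA levels after 24 h chemical exposure are determined via RT-PCR with capillary electrophoresis. DMSO serves as baseline for bidirectional fitting.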

[17] = ATG_FoxO_CIS: Attagene CIS-FACTORIAL HepG2 Assay for human Forkhead box O (FoxO) (AID 2282943); conditions: HepG2 Attagene cis-reporter, FoxO element, mRNA; actives raise or lower the signal
Procedure, shortened: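 HepG2, transient MRTU transfection (cis element, endogenous TFs). Dose 24 h. TriZol RNA → oligo(dT) RT → PCR → 6-FAM primer extension → HpaI cut → CE. Gain/loss vs DMSO.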

[18] = ATG_GATA_CIS: Attagene CIS-FACTORIAL HepG2 Assay for human GATA Binding Protein (AID 2282944); conditions: HepG2 GATA cis-element reporter, Attagene multiplex mRNA; actives raise or lower the signal
Procedure, shortened: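 Endogenous transcription factor activity was captured through cis-promoter-driven reporters in transfected HepG2 cells. After 24 h exposure, reporter transcripts were quantified by RT-PCR with fluorescent capillary electrophoresis, and responses fitted both directions against DMSO.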

[19] = ATG_E_Box_CIS: Attagene CIS-FACTORIAL HepG2 Assay for human Enhancer Box (E-box) (AID 2282936); conditions: HepG2 E-box cis-reporter transcription, actives raise or lower the signal
Procedure, shortened: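 Fluorescent reporter fragments separated by capillary electrophoresis gave the signal; mRNA came from HepG2 cells transfected with cis-element reporters and treated 24 h. Curves fitted bidirectionally relative to DMSO controls.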

[20] = biological target: Aryl hydrocarbon receptor (Homo sapiens) (UniProt P35869); test: ATG_Ahr_CIS: Attagene CIS-FACTORIAL HepG2 Assay for human Aryl Hydrocarbon Receptor (Ahr) (AID 2282930); conditions: HepG2 AhR cis-factorial reporter transcription; actives raise or lower the signal
Aryl hydrocarbon receptor (Homo sapiens), sequence (P35869 whole entry, looked up): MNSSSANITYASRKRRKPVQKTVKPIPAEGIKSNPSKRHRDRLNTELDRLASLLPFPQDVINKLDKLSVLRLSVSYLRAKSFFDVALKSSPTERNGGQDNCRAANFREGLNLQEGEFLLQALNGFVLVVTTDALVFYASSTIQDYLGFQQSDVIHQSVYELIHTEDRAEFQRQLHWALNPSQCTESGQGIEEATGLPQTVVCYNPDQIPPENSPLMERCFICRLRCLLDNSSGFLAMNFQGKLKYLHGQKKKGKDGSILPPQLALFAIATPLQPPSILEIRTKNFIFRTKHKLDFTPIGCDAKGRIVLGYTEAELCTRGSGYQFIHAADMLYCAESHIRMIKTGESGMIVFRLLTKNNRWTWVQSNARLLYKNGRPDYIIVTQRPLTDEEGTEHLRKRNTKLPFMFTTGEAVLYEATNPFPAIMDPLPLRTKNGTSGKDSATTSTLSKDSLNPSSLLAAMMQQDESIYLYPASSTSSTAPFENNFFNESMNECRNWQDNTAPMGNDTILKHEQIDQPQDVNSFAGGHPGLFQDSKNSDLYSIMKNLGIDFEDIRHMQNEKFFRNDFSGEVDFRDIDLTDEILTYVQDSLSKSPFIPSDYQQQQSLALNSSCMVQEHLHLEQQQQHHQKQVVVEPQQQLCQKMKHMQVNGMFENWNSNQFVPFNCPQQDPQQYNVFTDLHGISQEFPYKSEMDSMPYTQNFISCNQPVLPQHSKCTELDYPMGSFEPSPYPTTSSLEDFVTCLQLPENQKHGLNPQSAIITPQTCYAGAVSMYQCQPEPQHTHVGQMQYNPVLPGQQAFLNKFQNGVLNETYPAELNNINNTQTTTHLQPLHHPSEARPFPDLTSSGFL
Procedure, shortened: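 Transient MRTU transfection of HepG2 → 24 h compound exposure → total RNA, oligo(dT) RT → PCR, 6-FAM extension, HpaI cut → CE fluorescence. DMSO = baseline; bidirectional curve fit.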

Measured: AC50

Cc1cc(C)c(C=O)c(C)c1
active: [9] 3.85 µM
inactive: [1] | [2] | [3] | [4] | [5] | [6] | [7] | [8] | [10] | [11] | [12] | [13] | [14] | [15] | [16] | [17] | [18]

O=C(O)CC(C(=O)O)S(=O)(=O)O (stereo not drawn)
inactive: [1] | [2] | [3] | [4] | [5] | [6] | [7] | [8] | [9] | [10] | [19] | [11] | [12] | [13] | [14] | [15] | [16] | [18]

CCC(C)C(=O)OC (stereo not drawn)
inactive: [2] | [3] | [4] | [5] | [20] | [7] | [8] | [9] | [10] | [19] | [11] | [12] | [13] | [14] | [16] | [17] | [18]
active: [1] 0.0271 µM

Oc1ccccc1Cc1ccccc1O
active: [5] 114 µM | [12] 72.5 µM | [14] 27.7 µM
inactive: [1] | [2] | [3] | [4] | [6] | [7] | [8] | [10] | [11] | [13] | [15] | [16] | [17] | [18]

CC/C=C\C/C=C\C/C=C\CCCCCCCC(=O)OC
inactive: [1] | [2] | [3] | [4] | [10] | [11] | [12] | [13] | [15] | [16] | [18]
active: [5] 71.1 µM | [6] 70.6 µM | [7] 100 µM | [8] 167 µM | [9] 100 µM | [19] 134 µM | [14] 38.9 µM

CN(C)Cc1cc(CN(C)C)c(O)c(CN(C)C)c1
inactive: [1] | [2] | [3] | [4] | [5] | [20] | [7] | [8] | [9] | [10] | [19] | [12] | [13] | [14] | [15] | [16] | [17] | [18]

O=C(OCCc1ccccc1)c1ccccc1
inactive: [1] | [2] | [3] | [4] | [5] | [20] | [8] | [10] | [19] | [11] | [12] | [13] | [14] | [15] | [16] | [17] | [18]

CCCCCC1=CCCC1=O
active: [1] 0.106 µM
inactive: [2] | [3] | [4] | [5] | [6] | [7] | [8] | [9] | [10] | [19] | [11] | [12] | [13] | [14] | [15] | [16] | [17] | [18]
